Results reported in PubChem BioAssay (EPA / NIEHS).
Records with an inconclusive call do not appear. Active and inactive are the calls of the source. Rule for the calls, unless noted: active = hit-call score of the fitted dose curve at least 0.9, where 1 is the maximum; inconclusive = response in the unintended direction; inactive = score below 0.9.

Tests used:
[1] = STM_H9_CystineISnorm_perc: Stemina devTOX quickPredict H9 human embryonic stem cell (hESC)-based Assay for Cystine (CYSS) Metabolite Biomarker, Normalized (AID 2283713; active = hit-call score of the fitted dose curve at least 0.9, where 1 is the maximum; inactive = score below 0.9)
Summary of the method: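 H9 hESC, pluripotent; compound 72h, re-dosed q24h with medium change. Last-24h medium → 40% acetonitrile deproteinization → UPLC-HRMS. CYSS area / C13-CYSS standard, then % of 0.1% DMSO median.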

[2] = STM_H9_OrnCyssISnorm_ratio: Stemina devTOX quickPredict H9 human embryonic stem cell (hESC)-based Assay for Ornithine (ORN):Cystine (CYSS) Ratio (AID 2283714)
Summary of the method: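 Undifferentiated H9 hESCs exposed 72 h, media and compound replaced every 24 h; final 24-h conditioned media deproteinized and analysed by UPLC-HRMS against C13 spike-ins. Value is the internal-standard-normalized ORN/CYSS ratio versus 0.1% DMSO.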

[3] = CEETOX_H295R_MTT_cell_viability: Viability Assessment in the CeeTox HT-H295R MTT Assay (AID 2283718; active = hit-call score of the fitted dose curve at least 0.9, where 1 is the maximum; inactive = score below 0.9;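 for AC50: curve fitted both ways so AC50 may mark viability loss or gain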)
Summary of the method: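 Human H295R adrenal cells, prestimulated 48 h with 10 uM forskolin, were exposed 48 h to chemicals in 0.1% DMSO. Viability was measured in the same wells by MTT (0.5 mg/ml, 4 h, 37 C), absorbance 570/650 nm, as percent of controls.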

[4] = Tanguay_ZF_120hpf_ActivityScore_legacy: (Legacy) Oregon State University Tanguay Lab 120 Hour Post-fertilization zebrafish Assay Score for Activity (AID 2283742);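 for AC50: dechorionated Tropical 5D wild-type zebrafish embryos held singly per well; static exposure from 6 hpf until 120 hpf at 28 °C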
Summary of the method: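 Dechorionated Tropical 5D embryos, one per well from 6 hpf, statically exposed to 120 hpf at 28 °C in 0.64% DMSO. Mortality and malformations scored binary by brightfield microscopy; activity score combines 18 endpoints, fitted positively versus DMSO.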

[5] = target: Luciferin 4-monooxygenase (Photinus pyralis) (UniProt P08659); experiment: CCTE_Simmons_QuantiLum_inhib_2: CCTE's Firefly Luciferase Inhibition Assay, Simmons Lab (AID 2283767);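 for AC50: potency for inhibitors that lower luciferase luminescence relative to DMSO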
Summary of the method: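 Luminescence loss relative to DMSO vehicle defines inhibition; detection reagent containing 150 uM D-luciferin and 147 uM dATP (final, pH 7.8) is injected immediately before each read. Enzyme is preincubated with an 8-point titration (5 nM–87.5 uM final) for 30 min at 37C.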

[6] = ACEA_AR_antagonist_AUC_viability: ACEA Biosciences xCELLigence Real-Time Cell Analysis on Androgen Receptor Antagonism for Viability (AID 2283776);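 note: 22Rv1 human prostate cancer cells growing on impedance electrode plates; hits lower the growth signal relative to DMSO meaning cytotoxicity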
Summary of the method: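 22Rv1 prostate cells, continuous dosing up to 100 uM final (0.5% DMSO max), duplicate plates. Growth measured by impedance; AUC at 80 h, loss of signal vs DMSO.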

[7] = ACEA_AR_agonist_AUC_viability: ACEA Biosciences xCELLigence Real-Time Cell Analysis on Androgen Receptor Agonism for Viability (AID 2283775);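 for AC50: viability read 80 hours after compound addition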
Summary of the method: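 Real-time impedance tracking of 22Rv1 growth, readings every 5 min for 5 h then hourly; area-under-curve viability endpoint at 80 hours, relative to DMSO. Compounds at eight concentrations, 1:4 steps, top 100 uM, n = 2.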

[8] = ArunA_CellTiter_hNC: Viability Assessment in the ArunA Biomedical's Oris Neural Crest (hNC) Cell Migration Assay (AID 2283752)
Summary of the method: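 Cell titer was measured with the CellTiter Aqueous One reagent after 72 h of chemical dosing. Cells were H9-derived embryonic neural crest stem cells seeded on Matrigel, 60,000 per well, and given 16 h at 37C beforehand.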

[9] = ArunA_Migration_hNC: ArunA Biomedical's Oris Neural Crest (hNC) Cell Migration Assay (AID 2283755)
Summary of the method: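 Human H9-derived neural crest stem cells, 60,000/well on Matrigel, 16 h at 37C, then 72 h chemical exposure after seeding-stopper removal. Migration into detection zone read as calcein-AM fluorescence (ex494/em517), relative to DMSO.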

[10] = ArunA_NOG_NucleusCount: ArunA Biomedical's Neurite Outgrowth (NOG) Assay for Nucleus Count (AID 2283756)
Summary of the method: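 Human H9-derived differentiated neurons were exposed for 48 h right after seeding. Hoechst-stained nuclei gated by size and intensity were counted by automated high-content imaging as viable neurons. Loss of signal vs DMSO.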

[11] = ArunA_NOG_NeuriteLength: ArunA Biomedical's Neurite Outgrowth (NOG) Assay for Neurite Length (AID 2283757)
Summary of the method: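 Differentiated human H9-derived neurons were exposed for 48 h from seeding, then stained with Hoechst and βIII-tubulin. Automated high-content imaging gave total neurite length per valid neuron, counting processes >10 um. Loss of signal was scored versus DMSO.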

[12] = ArunA_NOG_NeuritesPerNeuron: ArunA Biomedical's Neurite Outgrowth (NOG) Assay for Neurites Per Neuron (AID 2283758)
Summary of the method: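 Differentiated human H9-derived neurons exposed to chemicals for 48 h from seeding, then stained with Hoechst and βIII-tubulin/DyLight 488. Automated imaging counted neurites (processes >10 um) per valid neuron; loss of signal versus DMSO scored.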

[13] = tested on: Thyroperoxidase (TPO), gene 445522; experiment: CCTE_Simmons_GUA_TPO: CCTE's Guaiacol Assay for Thyroperoxidase (TPO) Inhibition, Simmons Lab (AID 2283750)
Summary of the method: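 Porcine thyroid microsomes (25 ug) in 200mM potassium phosphate, preincubated 30 s at 37C with compound (8 concentrations, 5 nM–87.5 uM) and 35mM guaiacol; 1mM H2O2 starts reaction. Absorbance change at 450nm over first 80 s; loss of signal versus DMSO, three replicates.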

[14] = ArunA_Migration_hNP: ArunA Biomedical's Oris Neuroprogenitor (hNP) Cell Migration Assay (AID 2283754)
Summary of the method: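 Human H9-derived hNP1 neuroprogenitors on Matrigel with LIF/bFGF, plated around seeding stoppers for 16 h at 37C; stoppers removed at start of 72 h chemical exposure. Calcein-AM staining, fluorescence 494/517 nm in detection zone; loss-of-signal vs DMSO; cytochalasin D control.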

Sequence of Luciferin 4-monooxygenase (Photinus pyralis) (P08659 whole entry, looked up): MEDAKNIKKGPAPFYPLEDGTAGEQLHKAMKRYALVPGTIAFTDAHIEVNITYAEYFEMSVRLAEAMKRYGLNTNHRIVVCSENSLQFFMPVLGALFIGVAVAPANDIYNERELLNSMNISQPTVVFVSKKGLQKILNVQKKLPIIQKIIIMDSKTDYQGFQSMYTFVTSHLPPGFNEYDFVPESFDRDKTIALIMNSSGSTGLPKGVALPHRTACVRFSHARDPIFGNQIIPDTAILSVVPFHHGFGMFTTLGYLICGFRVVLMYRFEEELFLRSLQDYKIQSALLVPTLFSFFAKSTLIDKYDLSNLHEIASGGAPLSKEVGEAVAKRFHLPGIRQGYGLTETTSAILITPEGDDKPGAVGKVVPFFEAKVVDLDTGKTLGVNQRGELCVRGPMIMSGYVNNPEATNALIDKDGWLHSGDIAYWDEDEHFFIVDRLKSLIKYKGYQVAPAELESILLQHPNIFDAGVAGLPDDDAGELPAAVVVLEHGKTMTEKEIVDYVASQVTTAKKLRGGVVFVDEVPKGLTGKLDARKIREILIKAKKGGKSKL

## Nc1cccc2c(N)cccc12
[1]
  outcome: inactive
[2]
  outcome: inactive
[3]
  outcome: inactive
[4]
  outcome: inactive
[5]
  AC50: 10.6 µM (active)

## N#C[C@@H]1CC(F)(F)CN1C(=O)CNC1CC2CCC(C1)N2c1ncccn1 (some centres undefined)
[1]
  outcome: inactive
[4]
  outcome: inactive
[5]
  outcome: inactive
[6]
  outcome: inactive

## O=c1c(-c2ccc(O)cc2)coc2cc(O)ccc12
[3]
  outcome: inactive
[4]
  outcome: inactive
[5]
  AC50: 8.1 µM (active)
[7]
  outcome: inactive
[6]
  outcome: inactive

## c1ccc2c(c1)ccc1ccccc12
[1]
  AC50: 80.3 µM (active)
[2]
  AC50: 78.7 µM (active)
[4]
  outcome: inactive
[7]
  AC50: 50 µM (active)
[6]
  AC50: 50 µM (active)

## CCCOC(=O)c1ccc(O)cc1
[3]
  outcome: inactive
[4]
  AC50: 43.3 µM (active)
[7]
  outcome: inactive
[6]
  outcome: inactive

## CC#C[C@]1(O)CC[C@H]2[C@@H]3CCC4=CC(=O)CCC4=C3[C@@H](c3ccc(N(C)C)cc3)C[C@@]21C
[3]
  AC50: 13.4 µM (active)
[4]
  AC50: 27.9 µM (active)
[5]
  outcome: inactive
[7]
  AC50: 28.1 µM (active)
[6]
  AC50: 25.2 µM (active)

## CCC(=C(c1ccc(O)cc1)c1ccc(OCCN(C)C)cc1)c1ccccc1
[3]
  outcome: inactive
[4]
  outcome: inactive
[5]
  outcome: inactive
[7]
  AC50: 6.23 µM (active)
[6]
  AC50: 5.79 µM (active)

## Cc1cc(CCN2CCN(c3nsc4ccccc34)CC2)cc2c1NC(=O)CC2(C)C
[1]
  AC50: 8.41 µM (active)
[2]
  AC50: 7.94 µM (active)
[3]
  AC50: 11.1 µM (active)
[4]
  AC50: 3.78 µM (active)
[7]
  AC50: 9.03 µM (active)
[6]
  AC50: 21.4 µM (active)

## CN1CCC[C@H]1c1cccnc1
[1]
  outcome: inactive
[3]
  outcome: inactive
[4]
  outcome: inactive
[7]
  outcome: inactive
[6]
  outcome: inactive

## CCCOc1sc(C(=O)N2CCC(c3cc(CN)ccc3F)CC2)c(C)c1Br
[4]
  outcome: inactive

## O=[N+]([O-])c1ccc(O)cc1
[3]
  outcome: inactive
[4]
  outcome: inactive
[7]
  outcome: inactive
[6]
  outcome: inactive

## CN(C)C=O
[1]
  outcome: inactive

## CCc1ccc(CCOc2ccc(CC3SC(=O)NC3=O)cc2)nc1 (centres undefined)
[1]
  AC50: 88.9 µM (active)
[2]
  AC50: 84.5 µM (active)
[3]
  outcome: inactive
[4]
  outcome: inactive
[7]
  AC50: 50 µM (active)
[6]
  AC50: 26.5 µM (active)

## COc1ccc([N+](=O)[O-])cc1N
[1]
  outcome: inactive
[2]
  outcome: inactive
[3]
  outcome: inactive
[4]
  outcome: inactive
[5]
  outcome: inactive
[7]
  outcome: inactive
[6]
  AC50: 27.3 µM (active)

## CCCCCCCCCCCCCCCS(=O)(=O)Oc1ccccc1
[3]
  outcome: inactive
[4]
  outcome: inactive
[7]
  outcome: inactive
[6]
  outcome: inactive

## O=C(O)Cc1cc(I)c(Oc2cc(I)c(O)c(I)c2)c(I)c1
[1]
  outcome: inactive
[2]
  outcome: inactive
[4]
  AC50: 3.08 µM (active)
[8]
  outcome: inactive
[9]
  outcome: inactive
[10]
  outcome: inactive
[11]
  outcome: inactive
[12]
  outcome: inactive
[7]
  AC50: 51.7 µM (active)
[6]
  AC50: 46.6 µM (active)

## CC(O)CO (centres undefined)
[1]
  AC50: 675000 µM (active)
[4]
  outcome: inactive
[7]
  outcome: inactive
[6]
  AC50: 11.9 µM (active)

## COC(=O)CCCCC(=O)OC
[3]
  outcome: inactive
[4]
  outcome: inactive
[7]
  outcome: inactive
[6]
  outcome: inactive

## CC1=C(/C=C/C(C)=C/C=C/C(C)=C/C(=O)O)C(C)(C)CCC1
[1]
  AC50: 0.00844 µM (active)
[2]
  AC50: 0.00532 µM (active)
[3]
  AC50: 1.21 µM (active)
[4]
  AC50: 0.34 µM (active)
[5]
  outcome: inactive
[6]
  AC50: 78.6 µM (active)

## CN1CCN(c2ccccc2/C=C2\SCCN(c3ccc(Cl)c(Cl)c3)C2=O)CC1
[1]
  AC50: 7.81 µM (active)
[2]
  AC50: 7.71 µM (active)
[4]
  outcome: inactive
[5]
  outcome: inactive
[7]
  AC50: 66.3 µM (active)
[6]
  AC50: 66.9 µM (active)

## O=C(O)c1ccccc1C(c1ccc(O)cc1)c1ccc(O)cc1
[3]
  outcome: inactive
[4]
  outcome: inactive
[13]
  AC50: 118 µM (active)
[5]
  AC50: 15.3 µM (active)
[7]
  outcome: inactive
[6]
  outcome: inactive

## O=C(OCCOCCOC(=O)c1ccccc1)c1ccccc1
[1]
  outcome: inactive
[2]
  outcome: inactive
[4]
  outcome: inactive
[7]
  outcome: inactive
[6]
  outcome: inactive

## c1ccc2c(c1)Cc1ccccc1-2
[3]
  outcome: inactive
[4]
  outcome: inactive
[7]
  outcome: inactive
[6]
  outcome: inactive

## CCCCCCCCCCCCc1ccccc1S(=O)(=O)O
[1]
  outcome: inactive
[4]
  outcome: inactive
[8]
  outcome: inactive
[14]
  outcome: inactive
[9]
  outcome: inactive
[10]
  outcome: inactive
[5]
  outcome: inactive
[7]
  outcome: inactive
[6]
  outcome: inactive

## c1ccc2cc3c(ccc4ccccc43)cc2c1
[3]
  outcome: inactive
[4]
  outcome: inactive
[5]
  AC50: 17.3 µM (active)

## C#C[C@]1(O)CC[C@H]2[C@@H]3CCC4=CC(=O)CC[C@@H]4[C@H]3CC[C@@]21C
[1]
  AC50: 79.8 µM (active)
[2]
  AC50: 74.8 µM (active)
[3]
  AC50: 2.31 µM (active)
[4]
  outcome: inactive

## CCCCCCCCC(=O)O
[3]
  outcome: inactive
[4]
  outcome: inactive
[7]
  outcome: inactive
[6]
  outcome: inactive

## CC(C)(C)c1cc(C(C)(C)C)c(O)c(C(C)(C)C)c1
[4]
  outcome: inactive
[5]
  outcome: inactive
